Experimental data as given in PubChem BioAssay (EPA / NIEHS).
Inconclusive results are not listed. Activity calls are given as the source filed them. How the source made its calls, unless noted: active means hit-call score of the fitted dose curve at least 0.9, where 1 is the maximum; inactive means score below 0.9.

Assays:
[1] = ATG_TCF_b_cat_CIS: Attagene CIS-FACTORIAL HepG2 Assay for human T-Cell-Factor with beta-catenin (TCF/b-cat) (AID 2282965); settings: HepG2 TCF/beta-catenin cis-reporter transcription, actives raise or lower the signal
In short: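 HepG2, transient MRTU transfection, cis-element-driven reporters (endogenous TFs). 24 h compound exposure. Readout: reporter mRNA by RT-PCR + 6-FAM primer extension, HpaI digest, capillary electrophoresis. Gain/loss fit vs DMSO baseline.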

[2] = ATG_TAL_CIS: Attagene CIS-FACTORIAL HepG2 Assay for human TAL Basal Promoter (AID 2282966); settings: HepG2 Attagene cis-factorial TAL promoter reporter; actives raise or lower the signal;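 further: background control endpoint measuring basal TAL promoter reporter mRNA not a specific factor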
In short: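 HepG2, transient MRTU transfection, 24 h compound exposure; RNA → oligo(dT) RT → PCR → 6-FAM primer extension → HpaI digest → CE fluorescence. Bidirectional curve fit vs DMSO. Background-control readout.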

[3] = ATG_TGFb_CIS: Attagene CIS-FACTORIAL HepG2 Assay for human Transforming Growth Factor (TGF) (AID 2282967); settings: HepG2 Attagene CIS TGFb reporter, mRNA transcription; actives raise or lower the signal
In short: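 Cells were dosed for 24 hours, after which total RNA was reverse-transcribed and reporter sequences amplified, labeled and sized by capillary electrophoresis. Activity was fitted in both directions against DMSO.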

[4] = ATG_VDRE_CIS: Attagene CIS-FACTORIAL HepG2 Assay for human Vitamin D Receptor Element (VDRE) (AID 2282968); settings: HepG2 VDRE cis-reporter transcription, actives raise or lower the signal
In short: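 Transient MRTU transfection of HepG2, 24 h compound exposure. Readout: reporter transcripts via RT-PCR and capillary electrophoresis, fluorescence. Bidirectional fit vs DMSO.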

[5] = target: Nuclear receptor subfamily 1 group I member 3 (Homo sapiens) (UniProt Q14994); test: ATG_CAR_TRANS: Attagene TRANS-FACTORIAL HepG2 Assay for human Constitutive Androstane Receptor (CAR) (AID 2282969; active means hit-call score of the fitted dose curve at least 0.9, where 1 is the maximum;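 further: activators raise reporter mRNA above DMSO so AC50 marks induction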); settings: HepG2 Attagene TRANS-FACTORIAL CAR reporter
Nuclear receptor subfamily 1 group I member 3 (Homo sapiens), sequence (Q14994 whole entry, looked up, the tested form may be a part): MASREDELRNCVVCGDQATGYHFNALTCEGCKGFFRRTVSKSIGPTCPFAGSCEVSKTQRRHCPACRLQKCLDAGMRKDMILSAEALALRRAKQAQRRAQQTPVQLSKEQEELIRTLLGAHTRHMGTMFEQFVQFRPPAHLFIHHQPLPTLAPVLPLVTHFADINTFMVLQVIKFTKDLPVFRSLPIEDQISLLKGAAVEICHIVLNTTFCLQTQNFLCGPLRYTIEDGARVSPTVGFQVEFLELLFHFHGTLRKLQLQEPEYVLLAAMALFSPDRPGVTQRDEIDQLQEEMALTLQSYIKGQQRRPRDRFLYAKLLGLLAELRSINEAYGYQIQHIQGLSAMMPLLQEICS
In short: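 Transiently transfected HepG2, multiplex TRANS reporters (CAR-Gal4 chimera driving GAL4-UAS reporter). 24 h dosing. Readout: reporter transcript by RT-PCR + capillary electrophoresis, fluorescence intensity; positive direction vs DMSO.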

[6] = target: Estrogen receptor (Homo sapiens) (UniProt P03372); test: ATG_ERa_TRANS: Attagene TRANS-FACTORIAL HepG2 Assay for human Estrogen Receptor alpha (ERa) (AID 2282970; active means hit-call score of the fitted dose curve at least 0.9, where 1 is the maximum); settings: HepG2 Attagene TRANS ERa GAL4 reporter, mRNA
Estrogen receptor (Homo sapiens), sequence (P03372 whole entry, looked up, the tested form may be a part): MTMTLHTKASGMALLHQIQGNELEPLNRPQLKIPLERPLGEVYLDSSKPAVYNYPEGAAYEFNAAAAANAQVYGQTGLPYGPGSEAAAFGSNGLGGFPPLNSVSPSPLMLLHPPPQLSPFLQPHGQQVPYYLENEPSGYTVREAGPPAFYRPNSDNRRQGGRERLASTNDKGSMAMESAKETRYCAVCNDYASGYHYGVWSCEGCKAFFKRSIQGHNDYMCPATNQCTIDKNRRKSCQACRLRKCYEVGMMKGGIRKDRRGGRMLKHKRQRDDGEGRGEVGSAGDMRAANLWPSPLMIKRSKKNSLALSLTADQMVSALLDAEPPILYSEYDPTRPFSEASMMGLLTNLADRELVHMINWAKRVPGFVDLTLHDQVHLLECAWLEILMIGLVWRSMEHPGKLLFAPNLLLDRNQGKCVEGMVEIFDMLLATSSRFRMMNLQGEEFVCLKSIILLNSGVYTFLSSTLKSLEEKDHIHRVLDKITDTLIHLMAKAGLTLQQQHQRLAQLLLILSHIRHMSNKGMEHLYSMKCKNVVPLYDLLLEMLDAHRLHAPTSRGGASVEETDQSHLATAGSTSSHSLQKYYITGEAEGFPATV
In short: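 Reporter mRNA induction after 24 hours, detected by fluorescent RT-PCR and capillary electrophoresis, gives the read-out. Cells are HepG2 transiently transfected with GAL4-UAS reporter transcription units responding to chimeric NR-Gal4. Activity is taken as gain of signal over DMSO baseline.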

[7] = target: X-box-binding protein 1 (Homo sapiens) (UniProt P17861); test: ATG_Xbp1_CIS: Attagene CIS-FACTORIAL HepG2 Assay for human X-box Binding Protein 1 (XBP1) (AID 2282972); settings: HepG2 XBP1 cis-element reporter, Attagene multiplex; actives raise or lower the signal
X-box-binding protein 1 (Homo sapiens), sequence (P17861 whole entry, looked up): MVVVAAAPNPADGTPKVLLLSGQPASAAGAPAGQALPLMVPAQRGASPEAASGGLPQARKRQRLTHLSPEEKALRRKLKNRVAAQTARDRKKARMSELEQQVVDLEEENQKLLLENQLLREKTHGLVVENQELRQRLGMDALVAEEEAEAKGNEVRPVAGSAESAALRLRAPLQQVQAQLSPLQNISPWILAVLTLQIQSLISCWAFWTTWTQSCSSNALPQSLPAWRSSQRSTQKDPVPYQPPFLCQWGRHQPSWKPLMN
In short: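 Human hepatoma HepG2, cis-element reporter system, 24 h treatment; mRNA quantified by RT-PCR/CE fluorescence; fit relative to DMSO.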

[8] = target: Androgen receptor (Homo sapiens) (UniProt P10275); test: ATG_AR_TRANS: Attagene TRANS-FACTORIAL HepG2 Assay for human Androgen Receptor (AR) (AID 2282973; active means hit-call score of the fitted dose curve at least 0.9, where 1 is the maximum); settings: HepG2 Attagene TRANS-FACTORIAL AR reporter transcription
Androgen receptor (Homo sapiens), sequence (P10275 whole entry, looked up, the tested form may be a part): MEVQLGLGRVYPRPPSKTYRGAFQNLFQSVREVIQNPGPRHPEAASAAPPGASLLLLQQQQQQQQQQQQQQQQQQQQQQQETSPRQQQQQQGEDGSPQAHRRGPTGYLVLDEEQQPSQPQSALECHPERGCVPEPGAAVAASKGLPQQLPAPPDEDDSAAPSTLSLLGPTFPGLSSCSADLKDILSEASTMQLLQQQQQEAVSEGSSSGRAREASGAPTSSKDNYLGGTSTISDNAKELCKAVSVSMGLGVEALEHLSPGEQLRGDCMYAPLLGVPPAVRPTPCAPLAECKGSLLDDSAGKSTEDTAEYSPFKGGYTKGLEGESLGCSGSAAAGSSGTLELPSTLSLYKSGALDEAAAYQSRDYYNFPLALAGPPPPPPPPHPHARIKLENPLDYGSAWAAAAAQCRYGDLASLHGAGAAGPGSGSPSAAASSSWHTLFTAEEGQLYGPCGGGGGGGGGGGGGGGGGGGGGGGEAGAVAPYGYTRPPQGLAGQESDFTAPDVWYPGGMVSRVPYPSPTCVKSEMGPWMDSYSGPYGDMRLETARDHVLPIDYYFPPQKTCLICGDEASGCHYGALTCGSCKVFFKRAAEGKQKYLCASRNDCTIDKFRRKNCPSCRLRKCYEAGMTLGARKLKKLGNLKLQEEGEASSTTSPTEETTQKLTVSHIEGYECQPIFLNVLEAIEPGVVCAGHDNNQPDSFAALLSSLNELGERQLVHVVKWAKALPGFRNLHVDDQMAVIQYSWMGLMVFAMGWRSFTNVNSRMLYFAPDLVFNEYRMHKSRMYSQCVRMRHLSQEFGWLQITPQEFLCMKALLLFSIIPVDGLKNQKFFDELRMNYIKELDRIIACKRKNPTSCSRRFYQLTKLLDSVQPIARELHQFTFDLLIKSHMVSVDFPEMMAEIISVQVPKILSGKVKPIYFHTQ
In short: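 Readout is reporter transcript abundance, quantified by fluorescent RT-PCR products separated on capillary electrophoresis. Human HepG2 liver cells carried transiently transfected NR-Gal4 chimera plus GAL4-UAS reporter constructs and were dosed for 24 h; activity scored upward versus DMSO.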

[9] = ATG_M_19_TRANS: Attagene TRANS-FACTORIAL HepG2 Assay for M19 Transcription Factor (Internal Marker) (AID 2282974; active means hit-call score of the fitted dose curve at least 0.9, where 1 is the maximum); settings: HepG2 Attagene TRANS-FACTORIAL M19 internal marker reporter
In short: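 Using RT-PCR and capillary electrophoresis, reporter mRNA from transiently transfected human HepG2 cells was quantified following 24 h exposure; activity was fitted in the positive direction against DMSO.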

[10] = target: Steroid hormone receptor ERR1 (Homo sapiens) (UniProt P11474); test: ATG_ERRa_TRANS: Attagene TRANS-FACTORIAL HepG2 Assay for human Estrogen-Related Receptor alpha (ERRa) (AID 2282971; active means hit-call score of the fitted dose curve at least 0.9, where 1 is the maximum); settings: HepG2 Attagene TRANS reporter, ERRa transactivation
Steroid hormone receptor ERR1 (Homo sapiens), sequence (P11474 whole entry, looked up, the tested form may be a part): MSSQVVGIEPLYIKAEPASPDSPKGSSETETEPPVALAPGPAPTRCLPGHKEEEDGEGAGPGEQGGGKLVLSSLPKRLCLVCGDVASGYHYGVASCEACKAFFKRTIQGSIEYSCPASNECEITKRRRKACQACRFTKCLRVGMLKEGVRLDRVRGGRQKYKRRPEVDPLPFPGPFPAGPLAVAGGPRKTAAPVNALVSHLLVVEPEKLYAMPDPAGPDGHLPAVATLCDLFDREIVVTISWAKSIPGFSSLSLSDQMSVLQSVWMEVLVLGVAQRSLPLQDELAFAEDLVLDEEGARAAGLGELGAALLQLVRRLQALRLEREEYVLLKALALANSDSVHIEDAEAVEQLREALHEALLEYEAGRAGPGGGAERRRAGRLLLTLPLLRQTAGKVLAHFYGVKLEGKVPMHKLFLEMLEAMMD
In short: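 Transfected HepG2, 24 h dosing, ERRa-Gal4 chimera driving GAL4-UAS reporter. Readout: reporter mRNA via RT-PCR plus capillary electrophoresis (fluorescence). Positive direction vs DMSO control.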

Measured: AC50

ClC(Cl)(Cl)c1ccccc1
active: [6] 45.2 µM
not listed: [8] | [9] | [10]
inactive: all other assays above

CCCCC(CC)COP(=O)(Oc1ccccc1)Oc1ccccc1 (configuration not stated)
active: [4] 0.866 µM | [6] 1.16 µM | [7] 100 µM
not listed: [10]
inactive: all other assays above

Clc1ccc(Oc2ccccc2)cc1
active: [6] 41.7 µM
not listed: [9] | [10]
inactive: all other assays above

CC(=O)c1ccc(-c2ccccc2)cc1
active: [4] 32 µM | [6] 6.19 µM
not listed: [9] | [10]
inactive: all other assays above

ClC1=C(Cl)C2(Cl)C3C(Cl)C(Cl)CC3C1(Cl)C2(Cl)Cl (configuration not stated)
active: [1] 27.1 µM | [4] 3.76 µM | [6] 13.4 µM
not listed: [9] | [10]
inactive: all other assays above

CCOP(=S)(OCC)SCSc1ccc(Cl)cc1
active: [4] 5.83 µM | [6] 3.48 µM
not listed: [8] | [10]
inactive: all other assays above

CC(O)C(F)(F)C(F)(F)F (configuration not stated)
inactive: all assays above

CCCN(CCC)c1c([N+](=O)[O-])cc(C(C)C)cc1[N+](=O)[O-]
not listed: [8] | [10]
inactive: all other assays above

O=c1[nH]c2ccccc2c(=O)o1
not listed: [8] | [9] | [10]
inactive: all other assays above

N#Cc1cc([N+](=O)[O-])ccc1N
not listed: [8] | [9]
inactive: all other assays above

CC(C)(C)c1ccccc1OP(=O)(Oc1ccccc1)Oc1ccccc1
active: [6] 5.03 µM
not listed: [8]
inactive: all other assays above

O=NN1CCCC1
not listed: [8] | [10]
inactive: all other assays above

CC(C)Nc1ccc(Nc2ccccc2)cc1
active: [4] 3.68 µM | [6] 8.77 µM
not listed: [8]
inactive: all other assays above
